Assay results published in PubChem BioAssay AID1159580 (chemical genetic matrix, 2015).
Values joined by “and” are separate entries in the source; they are usually repeats but may differ in a detail not shown here. Equal entries are not always repeated. Screen size: about 5,500 compounds; about 2,000 (36%) were called active. Not shown: some 18% with an inconclusive outcome. No stated cut-off is given here; in the data, active means normalized growth mostly below about 0.91 (no sharp cut-off); inconclusive means no clear call, values can overlap the other calls; inactive means mostly above about 0.92. Some of the results follow.

Assay: chemical genetic growth profiling, strain panel (AID 1159580);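 further: tested at 20 µM; growth read once vehicle control cultures reached saturation at 30 °C; 1 = growth at the plate median or of vehicle wells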
Conditions: S. cerevisiae deletion strains, growth OD

Measured: normalized growth

Oc1ccc(Cl)cc1Cc1cc(Cl)ccc1O
active: locus YAL013W, strain DEP1, stronger effect = lower value 0.0573 | locus YAL021C, strain ccr4, stronger effect = lower value 0.0695 | locus YAL026C, strain drs2, stronger effect = lower value 0.0747 | locus YAL030W, strain snc1, stronger effect = lower value 0.0569 | locus YBL061C, strain skt5, stronger effect = lower value 0.0645 | locus YBR009C, strain hhf1, stronger effect = lower value 0.0651 | locus YBR021W, strain FUR4, stronger effect = lower value 0.253 | locus YBR023C, strain chs3, stronger effect = lower value 0.07 | locus YBR171W, strain sec66, stronger effect = lower value 0.124 | locus YBR229C, strain ROT2, stronger effect = lower value 0.0685 | locus YBR231C, strain swc5, stronger effect = lower value 0.0629 | locus YBR279W, strain paf1, stronger effect = lower value 0.0982 | locus YCL011C, strain gbp2, stronger effect = lower value 0.0575 | locus YCL016C, strain dcc1, stronger effect = lower value 0.0745 | locus YCL029C, strain bik1, stronger effect = lower value 0.0624 | locus YCL061C, strain MRC1, stronger effect = lower value 0.107 | locus YCL069W, strain vba3, stronger effect = lower value 0.0848 | locus YCR088W, strain abp1, stronger effect = lower value 0.0882 | locus YDL005C, strain med2, stronger effect = lower value 0.0747 | locus YDL035C, strain GPR1, stronger effect = lower value 0.0712 | locus YDL040C, strain nat1, stronger effect = lower value 0.0791 | locus YDL074C, strain BRE1, stronger effect = lower value 0.092 | locus YDL101C, strain DUN1, stronger effect = lower value 0.0631 | locus YDL134C, strain PPH21, stronger effect = lower value 0.0596 | locus YDL185W, strain tfp1, stronger effect = lower value 0.0573 | locus YDL192W, strain arf1, stronger effect = lower value 0.0725 | locus YDR001C, strain nth1, stronger effect = lower value 0.107 | locus YDR069C, strain doa4, stronger effect = lower value 0.0709 | locus YDR101C, strain arx1, stronger effect = lower value 0.0668 | locus YDR137W, strain rgp1, stronger effect = lower value 0.0823 | locus YDR150W, strain NUM1, stronger effect = lower value 0.141 | locus YDR159W, strain sac3, stronger effect = lower value 0.0887 | locus YDR162C, strain NBP2, stronger effect = lower value 0.0492 | locus YDR195W, strain ref2 0.12 | locus YDR297W, strain sur2, stronger effect = lower value 0.0586 | locus YDR318W, strain mcm21, stronger effect = lower value 0.0649 | locus YDR334W, strain swr1, stronger effect = lower value 0.0861 | locus YDR335W, strain msn5, stronger effect = lower value 0.0832 | locus YDR388W, stronger effect = lower value 0.0554 | locus YDR392W, strain spt3, stronger effect = lower value 0.0992 | locus YDR502C, strain sam2, stronger effect = lower value 0.0624 | locus YEL003W, strain gim4, stronger effect = lower value 0.0565 | locus YEL037C, strain rad23, stronger effect = lower value 0.271 | locus YEL061C, strain CIN8 (second series), stronger effect = lower value 0.0757 | locus YEL061C, strain CIN8, stronger effect = lower value 0.0536 | locus YER015W, strain faa2, stronger effect = lower value 0.0622 | locus YER016W, strain bim1, stronger effect = lower value 0.0644 | locus YER110C, stronger effect = lower value 0.0746 | locus YER111C, strain swi4, stronger effect = lower value 0.0777 | locus YER155C, strain BEM2 (second series), stronger effect = lower value 0.109 | locus YER155C, strain BEM2, stronger effect = lower value 0.0649 | locus YER167W, strain BCK2, stronger effect = lower value 0.0527 | locus YFR010W, strain ubp6, stronger effect = lower value 0.185 | locus YGL078C, strain dbp3, stronger effect = lower value 0.0765 | locus YGL086W, strain mad1, stronger effect = lower value 0.0581 | locus YGL167C, strain pmr1, stronger effect = lower value 0.0782 | locus YGL173C, strain kem1, stronger effect = lower value 0.101 | locus YGL227W, strain vid30, stronger effect = lower value 0.0709 | locus YGL240W, strain doc1, stronger effect = lower value 0.08 | locus YGL248W, strain PDE1, stronger effect = lower value 0.0764 | locus YGL253W, strain hxk2, stronger effect = lower value 0.0817 | locus YGR078C, strain PAC10, stronger effect = lower value 0.0754 | locus YGR135W, strain pre9, stronger effect = lower value 0.0765 | locus YGR229C, strain SMI1, stronger effect = lower value 0.0636 | locus YGR252W, strain gcn5, stronger effect = lower value 0.146 | locus YHR013C, strain ard1, stronger effect = lower value 0.109 | locus YHR027C, strain rpn1, stronger effect = lower value 0.0641 | locus YHR030C, strain SLT2, stronger effect = lower value 0.0512 and 0.0939 | locus YHR079C, strain IRE1 (second series), stronger effect = lower value 0.0561 | locus YHR079C, strain IRE1, stronger effect = lower value 0.102 | locus YHR094C, strain hxt1, stronger effect = lower value 0.0607 | locus YHR129C, strain ARP1, stronger effect = lower value 0.0651 | locus YHR142W, strain chs7, stronger effect = lower value 0.0876 | locus YHR200W, strain rpn10, stronger effect = lower value 0.0673 | locus YIL066C, strain RNR3, stronger effect = lower value 0.0647 | locus YIL073C, strain SPO22, stronger effect = lower value 0.114 | locus YIL125W, strain kgd1, stronger effect = lower value 0.0642 | locus YIR030C, strain dcg1, stronger effect = lower value 0.0657 | locus YJL092W, strain hpr5, stronger effect = lower value 0.111 | locus YJL095W, strain BCK1 (second series), stronger effect = lower value 0.057 | locus YJL095W, strain BCK1, stronger effect = lower value 0.0553 and 0.0954 | locus YJL115W, strain asf1, stronger effect = lower value 0.201 | locus YJL129C, strain trk1, stronger effect = lower value 0.0878 | locus YJL134W, strain LCB3, stronger effect = lower value 0.0583 | locus YJL154C, strain vps35, stronger effect = lower value 0.0851 | locus YJL164C, strain tpk1, stronger effect = lower value 0.0647 | locus YJL166W, strain qcr8, stronger effect = lower value 0.0615 | locus YJL168C, strain set2, stronger effect = lower value 0.0792 | locus YJL187C, strain SWE1 (second series), stronger effect = lower value 0.0719 | locus YJL187C, strain SWE1, stronger effect = lower value 0.0599 | locus YJR043C, strain POL32, stronger effect = lower value 0.0779 | locus YJR066W, strain TOR1, stronger effect = lower value -0.000659
